The text below walks through data of PubChem BioAssay AID1004 (SRMLSC, 2008).

One may read the viability as a read-out of living cells in per cent, often relative to untreated cells.

Activity calls are given as the source filed them.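 Rule for the calls: active = viability at 10 µM of 29.74% or lower, 3 SD below the compound median; inactive = the rest.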

This assay in a line: viability of HCT116 lacking mutant beta-catenin – cell-based, DP diverse set, validation, pilot screen (AID 1004). As to conditions: HCT116 (mutant beta-catenin deleted) viability, CellTiter-Glo, 60 h; at 10 µM; hits give low values. (In general: In ATP-based viability assays light output follows the ATP content of the culture.)
For the molecule `CCn1cc(C(=O)O)c(=O)c2ccc(C)nc21`, the viability was 94.8% (inactive). Turning to `COc1cc(Cc2cnc(N)nc2N)cc(OC)c1OC`, the viability is 94.7% (inactive). To `O=c1c(-c2ccc(O)cc2)coc2cc(O)ccc12` belongs 91% (inactive); to `COC(=O)C1=C(C)NC(C)=C(C(=O)OCCNCc2ccccc2)C1c1cccc([N+](=O)[O-])c1` (stereo unspecified), 79.3% (inactive).

As to `COc1ccc(CCN(C)CCCN2CCc3cc(OC)c(OC)cc3CC2=O)cc1OC`, the viability was 102% (inactive). To `COC(=O)Nc1nc2ccc(C(=O)c3cccs3)cc2[nH]1` belongs 38.8% (inactive); to `OCCN(CCO)c1nc(N2CCCCC2)c2nc(N(CCO)CCO)nc(N3CCCCC3)c2n1`, 109% (inactive); to `CN=C(NC#N)NCCSCc1nc[nH]c1C`, 98.3% (inactive). The figure for `C=C(C)C1CC=C(C)C(O)C1` (stereo unspecified) is 94.9% (inactive). Regarding `CC[N+](CC)(CC)CC(=O)Nc1c(C)cccc1C`, the viability was 101% (inactive). The figure for `C=CCc1ccc(O)c(-c2cc(CC=C)ccc2O)c1` is 99.2% (inactive); for `CO[C@@H]1[C@@H](OC(N)=O)[C@@H](O)[C@H](Oc2ccc3c(O)c(NC(=O)c4ccc(O)c(CC=C(C)C)c4)c(=O)oc3c2C)OC1(C)C` it is 99.5% (inactive); for `COc1ccc(CCN2CCC(Nc3nc4ccccc4n3Cc3ccc(F)cc3)CC2)cc1` it is 44.6% (inactive). Regarding `C/C(=C\CNc1ncnc2c1ncn2[C@@H]1O[C@H](CO)[C@@H](O)[C@H]1O)CO`, the viability is 102% (inactive). As to `COc1ccc2cc([C@H](C)C(=O)O)ccc2c1`, the viability was 96.8% (inactive). To `Cn1c(=O)c2[nH]cnc2n(C)c1=O` belongs 100% (inactive).
